Data on 13 compounds can be found in PubChem BioAssay (Tox21).

The nature of experiment [1]: A CellTox Green Cytotoxicity Assay to monitor cytotoxicity in HepG2 cells - 0 hour (AID 1224882). Also: nearly all actives have a fitted effect of over 35% in size. A digest of the protocol: (§1)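 Cells and non-lytic dye reagent are dispensed together (600 HepG2 cells/well) and incubated 5 h before DMSO compound transfer. Kinetic fluorescence is then recorded in the same wells during 40 h at 37 C.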
Experiment [2] can be described thus: A CellTox Green Cytotoxicity Assay to monitor cytotoxicity in HEK293 cells - 8 hour (AID 1224884). Also: nearly all actives have a fitted effect of over 35% in size. An outline of the steps:
(§2)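 Cells (HEK293, 600/well) and dye reagent are dispensed together. After 5 h at 37 C, 23 nL compound is pinned in. Plates stay at 37 C for 40 h with fluorescence read at 0h, 8h, 16h, 24h, 32h and 40h.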

A short description of experiment [3]: qHTS RealTime-Glo MT Cell Viability Assay in HepG2 cells - 16 hour (AID 1224885). Also: nearly all actives have a fitted effect of over 50% in size. Also: potency is read from the fitted curve at half-maximal effect. An outline of the steps:
(§3)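 Cells + NanoLuc/prosubstrate dispensed (600 cells/well) → 5 h at 37 C/5% CO2 → compounds in DMSO transferred → 40 h incubation at 37 C, luminescence read at 0, 8, 16, 24, 32, 40 h.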
On the technique in general: qHTS replaces the single test concentration by a dilution series.

A short description of experiment [4]: qHTS RealTime-Glo MT Cell Viability Assay in HEK293 cells - 8 hour (AID 1224887). Also: nearly all actives have a fitted effect of over 50% in size. Also: potency is read from the fitted curve at half-maximal effect. As to activity change, negative = cytotoxicity: top concentration of the series differs between compounds. A digest of the protocol:
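Real-time viability in HEK293: signal arises when living cells convert a prosubstrate for NanoLuc in the medium, so luminescence tracks viable cell number. Compound (23 nL, DMSO) added 5 h post-seeding; kinetic reads at 0–40 h, 37 C.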

Experiment [5] can be described thus: A CellTox Green Cytotoxicity Assay to monitor cytotoxicity in HEK293 cells - 16 hour (AID 1224888). Also: nearly all actives have a fitted effect of over 35% in size. A digest of the protocol: as §2
The nature of experiment [6]: qHTS RealTime-Glo MT Cell Viability Assay in HepG2 cells - 0 hour (AID 1224889). Also: nearly all actives have a fitted effect of over 50% in size. A digest of the protocol: as §3
The nature of experiment [7]: A CellTox Green Cytotoxicity Assay to monitor cytotoxicity in HepG2 cells - 8 hour (AID 1224890). Also: nearly all actives have a fitted effect of over 45% in size. An outline of the steps:
as §1

Experiment [8] in a line: qHTS assay to identify small molecule antagonists of the androgen receptor (AR) signaling pathway using the MDA cell line in the presence of 0.5 nM R1881 - cell viability counter screen (AID 1259242). Also: nearly all actives have a fitted effect of over 45% in size. Also: potency is read from the fitted curve at half-maximal effect. An outline of the steps:
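Steps: plate MDA-kb2 cells, rest 5 hr at 37C without CO2; pin in compounds in DMSO; add R1881 to 0.5 nM final; incubate 16 hr; add CellTiter-Fluor, 30 min; read fluorescence.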

Experiment [9] is described as follows: qHTS assay to identify small molecule HDAC inhibitors (AID 1259364).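 Also: wild-type HCT-116 cells with endogenous class I/II HDAC activity; top concentration of the series differs between compounds; nearly all actives have a fitted effect of over 45% in size.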 A digest of the protocol: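 Cells (HCT-116, wild type) are seeded at 1,500 per well, incubated overnight, treated with compound in DMSO for 2 hr, then developed with HDAC-Glo I/II reagent for 30 min at room temperature.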
Experiment [10] is described as follows: qHTS assay to identify small molecule HDAC inhibitors - cell viability counter screen (AID 1259365). Also: series mostly up to about 92 µM; nearly all actives have a fitted effect of over 50% in size. An outline of the steps: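 Wild-type HCT-116 cells, 1,500/well, cultured overnight, then compound-treated 2 h at 37 C. Viability measured as ATP luminescence with CellTiter-Glo after 30 min at room temperature.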
A short description of experiment [11]: qHTS assay to identify small molecule agonists of the sonic hedgehog signaling (Shh) pathway - cell viability counter screen (AID 1259366). Also: nearly all actives have a fitted effect of over 50% in size. Also: potency is read from the fitted curve at half-maximal effect. An outline of the steps:
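NIH/3T3-derived Gli1-Luc reporter cells, 2,000 per well, received compound after 4 h and were treated about 23 h at 37C. Viability measured in the same wells by CellTiter-Fluor fluorescence after 1 h.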

Experiment [12] is described as follows: qHTS assay to identify small molecule antagonists of the sonic hedgehog signaling (Shh) pathway - cell viability counter screen (AID 1259367). Also: nearly all actives have a fitted effect of over 55% in size. Also: potency is read from the fitted curve at half-maximal effect. An outline of the steps:
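Fluorescence read-out (CellTiter-Fluor, 1 hr at 37C) taken after 23 hr compound treatment of 3T3 Gli1-Luc cells stimulated with conditioned medium. Cells were seeded at 2,000 per well and pre-incubated 4 hr.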

The nature of experiment [13]: qHTS assay to identify small molecule agonists of the sonic hedgehog signaling (Shh) pathway (AID 1259368; calls by dose curve;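 also: NIH/3T3-derived 3T3Gli1-Luc cells carrying a stable Gli1-driven firefly luciferase reporter; series mostly up to about 92 µM; nearly all actives have a fitted effect of over 15% in size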). An outline of the steps: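 Cells of a mouse NIH/3T3 clone stably expressing luciferase under the Gli1 transcriptional response element are exposed to test chemicals for 24 hr at 37 C. Pathway activation is detected as a rise in luminescence.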
Experiment [14] is described as follows: qHTS assay to identify small molecule antagonists of the sonic hedgehog signaling (Shh) pathway (AID 1259369; calls by dose curve; also: nearly all actives have a fitted effect of over 45% in size; also: potency is read from the fitted curve at half-maximal effect). An outline of the steps:
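Cells are plated and held 4hr at 37 C, compounds (DMSO) are pinned in, conditioned medium is added to stimulate the pathway, and after 24hr luciferase reagent is added for 30min before luminescence is read.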

The nature of experiment [15]: qHTS RealTime-Glo MT Cell Viability Assay in HEK293 cells - 24 hour (AID 1224886). Also: nearly all actives have a fitted effect of over 50% in size. Also: potency is read from the fitted curve at half-maximal effect. As to activity change, negative = cytotoxicity: top concentration of the series differs between compounds. A digest of the protocol:
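Tox21 10K qHTS, HEK293, 600 cells/well, RealTime-Glo reagent co-dispensed with cells; 5 h preincubation, compound by pintool, 37 C, luminescence at 0–40 h.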

Experiment [16] can be described thus: qHTS assay to identify small molecule antagonists of the estrogen receptor alpha (ER-alpha) signaling pathway using the BG1 cell line in the presence of 0.1 nM 17-beta-estradiol - cell viability counter screen (AID 1259241). Also: nearly all actives have a fitted effect of over 40% in size. A digest of the protocol:
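VM7Luc4E2 cells (endogenous full-length ER-alpha, 4xERE-luciferase), cultured 5 days in charcoal-stripped serum, exposed to compounds with 0.1 nM 17beta-estradiol (final) for 22 hr at 37C. Viability read in same wells as live-cell protease fluorescence after 30 min.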

For experiment [17], the target named is Androgen receptor (Homo sapiens) (UniProt P10275). In words: qHTS assay to identify small molecule antagonists of the androgen receptor (AR) signaling pathway using the MDA cell line in the presence of 0.5 nM R1881 (AID 1259243). Also: nearly all actives have a fitted effect of over 50% in size. Also: potency is read from the fitted curve at half-maximal effect. A digest of the protocol: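 Stably transfected MDA-kb2 cells express luciferase from an MMTV promoter bearing both AR and GR response elements. Compounds plus 0.5 nM R1881 (final) were incubated 16 hr at 37C without CO2, then luminescence measured.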

The target in experiment [18] is Estrogen receptor (Homo sapiens) (UniProt P03372). In words: qHTS assay to identify small molecule antagonists of the estrogen receptor alpha (ER-alpha) signaling pathway using the BG1 cell line in the presence of 0.1 nM 17-beta-estradiol (AID 1259244). Also: nearly all actives have a fitted effect of over 50% in size. Also: potency is read from the fitted curve at half-maximal effect. An outline of the steps:
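Antagonist mode: compounds in DMSO are pinned onto VM7Luc4E2 reporter cells, 0.1 nM final 17beta-estradiol is added, and after 22 h at 37C luciferase luminescence is measured with ONE-Glo.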

Experiment [19] can be described thus: qHTS assay to identify small molecule phospholipidosis (PLD) inducers (AID 1259344; active = well fitted curve in the direction sought with a large enough effect; an effect the other way counts as inactive or inconclusive). An outline of the steps:
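Read-out is LipidTOX Red fluorescence (ex 595/em 615) imaged in HepG2 cells after 24 h compound exposure at 37 C, with Hoechst nuclear counterstain (ex 352/em 461) allowing per-cell normalisation.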

The structures appear in SMILES notation. A number with no mark means an inactive call. Inconclusive results are not listed. Active and inactive are the calls of the source. Unless noted, calls follow the shape of the dose curve; as a rule, active = well fitted curve in the direction sought with a large enough effect in the repeat runs; inconclusive = weak or mixed curves; inactive = no such curve, though single readings can be large; an effect the other way counts as inactive or inconclusive.
% is scaled to controls: 0 for no effect and ±100 for the full control effect.

Sequence of Estrogen receptor (Homo sapiens) (P03372 whole entry, looked up): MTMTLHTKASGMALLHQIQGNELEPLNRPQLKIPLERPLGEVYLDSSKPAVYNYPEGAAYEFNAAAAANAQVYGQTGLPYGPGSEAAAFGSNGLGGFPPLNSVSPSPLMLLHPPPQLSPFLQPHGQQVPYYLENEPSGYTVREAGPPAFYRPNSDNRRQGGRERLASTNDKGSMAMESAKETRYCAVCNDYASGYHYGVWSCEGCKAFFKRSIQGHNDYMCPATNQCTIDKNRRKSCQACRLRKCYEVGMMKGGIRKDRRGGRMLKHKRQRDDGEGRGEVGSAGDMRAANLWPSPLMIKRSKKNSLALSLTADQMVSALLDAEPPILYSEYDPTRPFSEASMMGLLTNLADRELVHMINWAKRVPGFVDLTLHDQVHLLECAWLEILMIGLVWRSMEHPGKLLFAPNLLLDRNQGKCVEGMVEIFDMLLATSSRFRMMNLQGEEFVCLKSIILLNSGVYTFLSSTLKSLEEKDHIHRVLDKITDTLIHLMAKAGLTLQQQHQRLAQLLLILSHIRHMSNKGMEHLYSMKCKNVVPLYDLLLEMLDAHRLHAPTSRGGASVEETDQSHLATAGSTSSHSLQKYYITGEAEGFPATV
Sequence of Androgen receptor (Homo sapiens) (P10275 whole entry, looked up): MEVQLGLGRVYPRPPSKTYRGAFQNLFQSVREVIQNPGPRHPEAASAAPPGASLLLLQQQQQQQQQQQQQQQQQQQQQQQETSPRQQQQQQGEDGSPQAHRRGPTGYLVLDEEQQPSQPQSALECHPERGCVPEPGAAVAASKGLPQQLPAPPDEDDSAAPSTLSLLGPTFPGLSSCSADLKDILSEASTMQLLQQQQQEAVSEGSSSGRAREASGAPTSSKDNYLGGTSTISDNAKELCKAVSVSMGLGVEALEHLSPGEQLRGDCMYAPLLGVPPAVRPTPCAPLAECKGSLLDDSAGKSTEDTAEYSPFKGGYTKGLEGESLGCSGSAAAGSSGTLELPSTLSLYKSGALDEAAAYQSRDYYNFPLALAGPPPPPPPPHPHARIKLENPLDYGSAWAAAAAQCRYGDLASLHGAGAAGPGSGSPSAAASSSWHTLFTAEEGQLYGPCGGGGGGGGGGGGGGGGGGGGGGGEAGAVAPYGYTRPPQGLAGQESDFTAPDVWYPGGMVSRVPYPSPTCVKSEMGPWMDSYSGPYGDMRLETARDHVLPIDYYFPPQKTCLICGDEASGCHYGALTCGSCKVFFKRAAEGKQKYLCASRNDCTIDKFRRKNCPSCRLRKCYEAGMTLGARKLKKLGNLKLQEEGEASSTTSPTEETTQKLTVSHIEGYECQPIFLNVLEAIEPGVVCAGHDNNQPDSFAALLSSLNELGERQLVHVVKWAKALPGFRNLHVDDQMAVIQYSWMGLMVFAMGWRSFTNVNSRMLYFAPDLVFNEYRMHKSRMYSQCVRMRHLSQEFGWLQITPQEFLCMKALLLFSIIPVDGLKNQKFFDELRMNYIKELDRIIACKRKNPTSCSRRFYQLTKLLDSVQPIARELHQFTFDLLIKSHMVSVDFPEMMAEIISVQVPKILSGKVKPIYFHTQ

Turning to `Clc1ccccc1CN1CCc2sccc2C1`, the Potency result in experiment [1], in experiment [2], in experiment [3], in experiment [4], in experiment [5] and in [6] was “inactive” each time. The Potency result in experiment [7], in experiment [8], in experiment [9], in [10], in experiment [11] and in experiment [12] was “inactive” in each case. The Potency result in [13] and in experiment [14] was “inactive” each time.
Take `Clc1ccc(C(Cn2ccnc2)OCc2c(Cl)cccc2Cl)c(Cl)c1` (stereo not drawn): the Potency entry in [3], in experiment [5], in experiment [16], in experiment [8], in experiment [18] and in experiment [9] was “inactive” in each case. Besides, the Potency entry in experiment [10], in experiment [12] and in experiment [13] was “inactive” throughout. Moreover, the Potency was 16.9 µM (active) in experiment [15] and 8.41 µM (active) in experiment [17].
For the compound `CCOC(=O)[C@@](C)(N)Cc1ccc(O)c(O)c1`, the Potency entry in experiment [3], in experiment [15], in experiment [4], in experiment [5], in experiment [6] and in [8] was “inactive” throughout. The Potency result in experiment [18], in [19], in [9], in experiment [10] and in experiment [11] was “inactive” throughout.
In the case of `C/C=C/C(=O)Oc1c(CCCCCC(C)C)cc([N+](=O)[O-])cc1[N+](=O)[O-]`, the Potency entry in experiment [1], in [7], in [9], in experiment [10] and in [13] was “inactive” each time. For the same compound, the Potency in experiment [3] was 21.9 µM (active); in [15], 19.5 µM (active); in experiment [8], 15.4 µM (active); in [18] it was 4.33 µM (active); in experiment [11], 61.1 µM (active); in experiment [12], 54.5 µM (active). In addition, the Potency in [14] is 2.17 µM (active).
Turning to `C[C@]12CC[C@H]3C(=CCc4cc(O)ccc43)[C@@H]1CCC2=O`, the Potency result in experiment [1], in [2], in [4], in experiment [5], in [6] and in [7] was “inactive” throughout. Further, the Potency entry in [16], in [8], in experiment [18], in experiment [9], in [10] and in experiment [13] was “inactive” throughout. Moreover, the Potency in experiment [15] is 43.6 µM (active).
Turning to `N[C@@H](CSSC[C@H](N)C(=O)O)C(=O)O`, in experiment [2], the cytotoxicity increase is 26.5% [at 0.29 µM]. Besides, the activity change, negative = cytotoxic in experiment [3] was 0.777% [at 0.29 µM]. In addition, the activity change, negative = cytotoxicity in [15] was 9.89% [at 0.29 µM]; in [4] it was 16.3% [at 0.29 µM]; in [6] it was 0.0589% [at 0.29 µM]; in [16], 0.433% [at 0.349 µM]; in experiment [10], 2.74% [at 0.349 µM]. Moreover, the activity change in experiment [5] was 14.4% [at 0.29 µM, stronger effect = higher value]; in experiment [13], -0.169% [at 0.349 µM, stronger effect = higher value]. The viability change, negative = cytotoxic in experiment [8] is -1.71% [at 0.349 µM]. Further, the activity, negative = inhibition in experiment [17] is 4.74% [at 0.349 µM]. Further, the Potency in [14] is 0.335 µM (active).
Take `CCCCCCC(C)OC(=O)COc1nc(F)c(Cl)c(N)c1Cl` (stereo not drawn): the Potency entry in experiment [1], in experiment [2], in [3], in [5], in [6] and in experiment [16] was “inactive” each time. Besides, the Potency entry in [8], in experiment [9], in experiment [11], in experiment [12], in experiment [13] and in [14] was “inactive” in each case.
`S=C(SSSSSSC(=S)N1CCCCC1)N1CCCCC1`: the cytotoxicity in experiment [1] was -6.55% [at 15.8 µM]. The cytotoxicity increase in [2] was -0.556% [at 15.8 µM]. The activity change is 19.1% [at 15.8 µM, stronger effect = higher value] in experiment [5] and -10.5% [at 18.9 µM, stronger effect = higher value] in experiment [13]. For the same compound, the activity change, negative = cytotoxicity in experiment [6] was -21.4% [at 15.8 µM]. Also, the viability change, negative = cytotoxic in [8] was -10.8% [at 19 µM]. Besides, the activity change, negative = inhibition in experiment [9] is -8.72% [at 19 µM]. The Potency in [11] is 5.35 µM (active); in experiment [12], 7.56 µM (active).
Turning to `O=C1Nc2ccc(Cl)cc2[C@@](C#CC2CC2)(C(F)(F)F)O1`, the Potency entry in experiment [1], in [6], in [16], in experiment [8], in [9] and in experiment [10] was “inactive” throughout. Besides, the Potency result in [11], in experiment [12] and in [13] was “inactive” throughout. For the same compound, the Potency in experiment [15] and in experiment [4] was 23.9 µM (active) throughout.
On to `CCOB(OCC)OCC`, for which the Potency entry in experiment [1], in [2], in experiment [3], in experiment [5], in experiment [6] and in [8] was “inactive” in each case. The Potency entry in [17], in experiment [18], in experiment [9], in experiment [10], in experiment [11] and in [12] was “inactive” throughout. The Potency result in experiment [13] and in experiment [14] was “inactive” throughout.
Turning to `Cc1ccc(N)cc1O`, the Potency entry in [1], in [3], in experiment [4], in experiment [6], in [7] and in experiment [8] was “inactive” each time. The Potency entry in experiment [19], in [10], in [11], in experiment [12] and in experiment [13] was “inactive” throughout.
For `COC(=O)C1=C(C)NC(C)=C(C(=O)OCCCN2CCC(c3ccccc3)(c3ccccc3)CC2)C1c1cccc([N+](=O)[O-])c1` (stereo not drawn), the Potency entry in experiment [1], in experiment [2], in [5], in experiment [6], in [7] and in [16] was “inactive” in each case. Also, the Potency result in experiment [9], in [10] and in experiment [13] was “inactive” in each case. Moreover, the Potency in experiment [15] was 10.7 µM (active); in experiment [4] it was 16.9 µM (active); in experiment [17], 21.1 µM (active); in [11], 26.6 µM (active); in experiment [14], 33.5 µM (active).
Turning to `NCCCC(O)(P(=O)(O)O)P(=O)(O)O`, the Potency result in experiment [2], in [3], in experiment [15], in experiment [4], in [5] and in experiment [6] was “inactive” throughout. For the same compound, the Potency entry in experiment [16], in [8], in experiment [9], in experiment [10], in experiment [11] and in [12] was “inactive” throughout. Also, the Potency result in [13] and in experiment [14] was “inactive” in each case.
